The values below come from ChEMBL document CHEMBL3988442, “University of Dundee, Small-Polar-MMV Screening Library” (2021).

SMILES strings stand for the structures. Values joined by “and” are separate entries in the source; they are usually repeats but may differ in a detail not shown here. Equal entries are not always repeated. Screen size: about 34,000 compounds; about 290 (0.85%) showed an effect of 50% or more. This excerpt belongs to a sample that is enriched for strong results.

The experiment deals with Plasmodium falciparum. As to the kind of experiment: Plasmodium falciparum sporozoite viability assay. It counts as functional, organism-based. Details: scale not given: in the data most compounds retested in dose-response had high values.

For `Cc1cc(C)nc(C2CCCNC2)n1.Cl.Cl` (configuration not stated), the “Percent Effect” value is 16.42%.
Same read-out and setting: the figure for `O=C(O)C(F)(F)F.O=C(O)C(F)(F)F.c1cnc(N2CC3(CCN(Cc4ccncc4)C3)C2)nc1` is -6.54%.
`CC(C)(C)n1cc(C2=CCN(CCc3ccccn3)CC2)cn1`: the “Percent Effect” value (10 mM as filed; unlikely as a test dose) was 78.88% and 77.42%.
Take `CCc1nc(CNC(C)Cn2cccn2)cs1` (configuration not stated): the “Percent Effect” value is given as 4.8%.
Still for that read-out and setting: for `O=C(O)C(F)(F)F.O=C(O)C(F)(F)F.c1cncc(N2CCOCC3(CN(Cc4cccs4)CCO3)C2)c1` (configuration not stated) the value was 7.302%; for `O=C(O)C(F)(F)F.O=C(O)C(F)(F)F.c1cncc(OC[C@@]23CCC[C@@H]2CN(C2CCOCC2)C3)c1`, 9.846%.
As to `CC(C)(C)n1cc(C2=CCN(CCN3CCCCCC3)CC2)cn1`, the “Percent Effect” value (10 mM as filed; unlikely as a test dose) is -30.5% and -32%.
Turning to `Cc1nc(O)cc(CN2CC=C(c3cnn(C(C)(C)C)c3)CC2)n1`, where the note is “10 mM as filed; unlikely as a test dose”, the “Percent Effect” value is -34.41% and -32.55%.
Still for that read-out and setting: for `CC(C)(C)n1cc(C2=CCN(CCNC(N)=O)CC2)cn1` the value was -28.2% and -25.06%.
Same read-out and setting: the figure for `CC(C)(C)n1cc(C2=CCN(CCNC(=O)c3ccccc3)CC2)cn1` is -11.67% and -1.893%; for `CC(C)(C)n1cc(C2=CCN(CCc3ccccc3)CC2)cn1` it is 84.88% and 75.7% and 89.28%.
Consider `Cl.FC(F)(F)c1nc(C2CCCNC2)no1` (configuration not stated), for which the “Percent Effect” value is listed as 6.016%.
Still for that read-out and setting: for `CNC(=O)[C@@H]1CN(Cc2ccccc2)C[C@H]1C(=O)c1ccc(F)cc1` the value was 12.45%; for `CCS(=O)(=O)N1CCN(CC2CC2)c2ncccc2C1`, 11.27%.
Still for that read-out and setting: for `O=C(O)C(F)(F)F.O=C(O)C(F)(F)F.c1cncc(COCC2CC[C@H]3[C@H]2OCCN3Cc2ccoc2)c1` (some centres not stated) the value was 12.08%; for `COCCN1CCOCC12CCN(C(=O)c1ccncc1)CC2.O=C(O)C(F)(F)F`, -4.875%.
In the case of `Cc1cccc(Nc2ccc(C3CCCCN3)cn2)n1` (configuration not stated), under “10 mM as filed; unlikely as a test dose”, the “Percent Effect” value is 97.8% and 85.07% and 40.73%.
Same read-out and setting: for `c1cnc(Nc2ccc(C3CCCCN3)cn2)cn1` (configuration not stated) the value was -2.241% and -0.3197% and -12.37%.
In the case of `O=C(O)C(F)(F)F.O=C(O)C(F)(F)F.O=S(=O)(C1CC1)N1CCC2(CC1)CN(Cc1ccccn1)CCO2`, the “Percent Effect” value is given as 0.5199%.
On the same count and under the same terms, the figure for `Cc1cc(O)nc(C2CCCNC2)n1.Cl` (configuration not stated) is 1.062%; for `O=C(Cc1ccccn1)N1CCN2C[C@H](OCCN3CCCC3)C[C@H]2C1.O=C(O)C(F)(F)F.O=C(O)C(F)(F)F.O=C(O)C(F)(F)F` it is -8.505%; for `O=C(c1ccsc1)N1CCN2C[C@H](OCc3ccccn3)C[C@H]2C1` it is 1.117%.
